# Values quoted from earlier work as cited in PubChem BioAssay AID977611.
# In all, about 3,900 compounds went through this assay and about 3,900 (100%) were called active. The limit is not given here; nearly all actives have Kd up to about 4200 µM. The set was probably picked from earlier hits. Some of the results follow. Where a SMILES comes first, the peptide text is derived from it.
# Assay: PubChem AID 977611
# Conditions: PDB protein-ligand complexes, literature Kd
structure (smiles),measurement,setting,value
CC(=O)N[C@H]1[C@H](O[C@@H]2[C@@H](O)[C@@H](O)O[C@H](CO)[C@@H]2O[C@H]2O[C@H](CO[C@@H]3O[C@@H](C)[C@H](O)[C@@H](O)[C@H]3O)[C@@H](O)[C@H](O)[C@H]2O)O[C@H](CO)[C@@H](O)[C@@H]1O,Kd,"protein: TAIL SPIKE PROTEIN(D339N mutant), PDB entry 2x6x",210 µM (active)
CC(=O)N[C@@H]1[C@@H](O[C@H]2O[C@H](CO)[C@H](O[C@H]3O[C@H](CO[C@@H]4O[C@@H](C)[C@H](O)[C@@H](O)[C@H]4O)[C@@H](O)[C@H](O)[C@H]3O)[C@H](O[C@@H]3O[C@H](CO)[C@@H](O)[C@H](O)[C@H]3NC(C)=O)[C@H]2O)[C@H](O)[C@@H](CO[C@H]2O[C@H](CO)[C@@H](O)[C@H](O)[C@H]2O)O[C@@H]1O,Kd,"protein: TAIL SPIKE PROTEIN(E372Q mutant), PDB entry 2x6w",0.079 µM (active)
CC(=O)N[C@H]1[C@H](O[C@@H]2[C@H](O[C@]3(C(=O)O)C[C@H](O)[C@@H](NC(C)=O)[C@H]([C@H](O)[C@H](O)CO)O3)[C@@H](O)[C@H](O[C@H]3[C@H](O)[C@@H](O)[C@H](O)O[C@@H]3CO)O[C@@H]2CO)O[C@H](CO)[C@H](O)[C@@H]1O[C@@H]1O[C@H](CO)[C@H](O)[C@H](O)[C@H]1O,Kd,"protein: ECXA, PDB entry 4l6t",0.032 µM (active)
CC(=O)N[C@@H]1[C@@H](O)[C@H](O[C@@H]2O[C@H](CO)[C@@H](O[C@@H]3O[C@H](CO[C@H]4O[C@H](CO)[C@@H](O)[C@H](O)[C@@H]4O[C@@H]4O[C@H](CO)[C@@H](O)[C@H](O)[C@H]4NC(C)=O)[C@@H](O)[C@H](O[C@H]4O[C@H](CO)[C@@H](O)[C@H](O)[C@@H]4O[C@@H]4O[C@H](CO)[C@@H](O)[C@H](O)[C@H]4NC(C)=O)[C@@H]3O)[C@H](O)[C@H]2NC(C)=O)[C@@H](CO)O[C@H]1NC(=O)C[C@H](N)C(=O)O,Kd,"protein: LECTIN, PDB entry 3zyr",4.6 µM (active)
Nc1c(I)c(C(=O)O)c(I)c(C(=O)O)c1I,Kd,"protein: EXTRACELLULAR PROTEIN 6, PDB entry 4b9h",4.5 µM (active)
N/C=C/CCNCCCN,Kd,"protein: Putrescine-binding periplasmic protein (S38T, D39E, S87Y, A182D, D247S, F276W, L348Q mutation), PDB entry 4jdf",6400 µM (active)
NCCCCNCCCN,Kd,"protein: Phospholipase A2 VRV-PL-VIIIa, PDB entry 4qf8",0.031 µM (active)
COc1ccc2c(CC(=O)O)coc2c1,Kd,"protein: Pantothenate synthetase (T2A, E77G mutation), PDB entry 4ddh",500 µM (active)
NC1NC(=O)c2nc(CNc3ccc(C(=O)N[C@@H](CCC(=O)O)C(=O)O)cc3)cnc2N1 (stereo not given in full),Kd,"protein: Folate receptor alpha, PDB entry 4lrh",0.00019 µM (active)
same,Kd,"protein: Folate receptor beta, PDB entry 4kmz",0.0027 µM (active)
Nc1nc(N)c2nc(CNc3ccc(C(=O)N[C@@H](CCC(=O)O)C(=O)O)cc3)cnc2n1,Kd,"protein: Folate receptor beta, PDB entry 4kn1",0.144 µM (active)
NC1NC(=O)c2c(CCc3ccc(C(=O)N[C@@H](CCC(=O)O)C(=O)O)cc3)c[nH]c2N1 (stereo not given in full),Kd,"protein: Folate receptor beta, PDB entry 4kn2",0.054 µM (active)
N[C@H](CNc1nc(-c2ccncc2)nc2sc3c(c12)CCCC3)Cc1ccccc1,Kd,"protein: PROTEIN KINASE C IOTA TYPE, PDB entry 3zh8",0.341 µM (active)
O=C(O)[C@H](O)CO[P+](O)(O)O,Kd,"protein: human phosphoglycerate kinase, PDB entry 3c39",109 µM (active)
O=C(CO)[C@@H](O)[C@H](O)[C@H](O)CO[P+](O)(O)O,Kd,"protein: Glucokinase regulatory protein, PDB entry 3w0l",0.095 µM (active)
O=C(O)CO[P+](O)(O)O,Kd,"protein: TRIOSEPHOSPHATE ISOMERASE (A198V, C202A, C222N mutation), PDB entry 4bi6",113 µM (active)
same,Kd,"protein: TRIOSEPHOSPHATE ISOMERASE (C202A mutation), PDB entry 4bi7",26.4 µM (active)
O=C(CO[P+](O)(O)O)NO,Kd,"protein: Fructose-bisphosphate aldolase, PDB entry 4del",0.0211 µM (active)
O=C(O)c1ccc(-c2ccc(C(=S)NCc3ccc(-c4ccnn4-c4ccc(Cl)c(Cl)c4)cc3)c(Cl)c2)o1,Kd,"protein: Replication protein A 70 kDa DNA-binding subunit, PDB entry 4lwc",0.19 µM (active)
COCCO[C@@H]1COCCOC[C@H]1OCCOC,Kd,"protein: METAL-BINDING PROTEIN YODA, PDB entry 4aw8",0.022 µM (active)
C[C@@H](O)[C@H](NC(=O)[C@@H]1CCCN1C(=O)[C@H](CO[P+](O)(O)O)NC(=O)[C@H](Cc1ccc(O)cc1)NC(=O)[C@H](CO)NC(=O)[C@@H]1CCCN1)C(=O)N[C@@H](CO)C(=O)N1CCC[C@H]1C(=O)N[C@@H](CO)C(=O)O,Kd,"protein: Rtt103 CTD-interacting domain, PDB entry 2l0i",15 µM (active)
C[C@@H](O)[C@H](NC(=O)[C@@H]1CCCN1C(=O)[C@H](CO)NC(=O)[C@H](Cc1ccc(O)cc1)NC(=O)[C@H](CO)NC(=O)[C@@H]1CCCN1)C(=O)N[C@@H](CO)C(=O)N1CCC[C@H]1C(=O)N[C@H](C=O)CO (H-PSYSPTSPS-aldehyde),Kd,"protein: CTD INTERACTING DOMAIN of RNA processing factor SCAF8(N15M/Y17M), PDB entry 3d9o",1000 µM (active)
C[C@@H](O)[C@H](NC(=O)[C@@H]1CCCN1C(=O)[C@H](CO[P+](O)(O)O)NC(=O)[C@H](Cc1ccc(O)cc1)NC(=O)[C@H](CO)NC(=O)[C@@H]1CCCN1)C(=O)N[C@@H](CO[P+](O)(O)O)C(=O)N1CCC[C@H]1C=O,Kd,"protein: CTD INTERACTING DOMAIN of RNA processing factor SCAF8(R112T), PDB entry 3d9p",29 µM (active)
NC(=S)Nc1ccc(C[C@H](CN(CC(=O)O)[C@H]2CCCC[C@@H]2N(CC(=O)O)CC(=O)O)N(CC(=O)O)CC(=O)O)cc1,Kd,"protein: Neutrophil gelatinase-associated lipocalin (mutation), PDB entry 4iaw",0.000234 µM (active)
same,Kd,"protein: Neutrophil gelatinase-associated lipocalin (mutation), PDB entry 4iax",0.000273 µM (active)
